# From the OligoGym collection
# Molecular target: KIAA0101
# Test: pooled miR-30 sensor sort-seq; sequence = guide strand
# Settings: shRNA
# Also: reference of the scale not given here.
row,Sequence,sensor-assay potency score (higher = more potent)
1,TTTGCTTTTCCTAAGCCACTGC,0.846
2,TTACATTCTAGAATACCAGGGT,1.19
3,ATTTGTGTGATCAGGTTGCAAA,-1.36
4,TTATTTTCAGCTTTCCTCGATG,-0.0942
5,TTCCTTTTTGCCACTTGGGAGT,-1.06
6,TTTTTCAGAATCTTTAGGGGAC,0.436
7,TTCTTTTTCATCATTTGTGTGA,-0.441
8,TTCAGGAATCTGATTCTCTTTT,-0.732
9,TTCATCATTTGTGTGATCAGGT,1.01
10,TTCCTAAGCCACTGCTTCCTGC,-1.25

# Molecular target: KIAA0319
# Test: as above
# Settings: shRNA
row,Sequence,sensor-assay potency score (higher = more potent)
1,TTATGGTGTGATTTGGTCCTGC,0.156
2,AAATGTATAATCTCCTTCCTGC,0.3
3,TACATAAAACACAATCACGGTG,-0.47
4,TTCTCTTCTATGAAGGGCCCGT,-0.659
5,TAAGAGTTTGCTTGTGTCCTTG,0.184
6,TTCAGCAGCTTTGAGAACCTTG,-0.33
7,TTTCACTAGAAACAGTGACTTT,-0.974
8,TAAAACACAATCACGGTGCTGA,1.15
9,TTCACCTTGGTAGTCTGTGGGG,-0.629
10,TTATAATTAGGTTATCTCCAGC,-0.767
11,TTCACTAGAAACAGTGACTTTG,-0.766
12,TTTATTTCTATTAACAAGCATC,-1.13

# Molecular target: KIAA0368
# Test: as above
# Settings: shRNA
row,Sequence,sensor-assay potency score (higher = more potent)
1,TTCTGAATCACACTGTTCCGAT,-0.203
2,TTGAATTTGTATTTGTACCAAA,-0.672
3,TTTGATGCAACATCTTGGCTAA,0.354
4,TTTTCTTGCTCTGTCGCCCGGA,0.627
5,TTTAACTTGACTCTTGTACTGA,0.641
6,TTGAATAGCAAGTCGAGTCTCA,0.314
7,TATTCTGTAATTGTTCATCTGT,0.659
8,TTAACTTGACTCTTGTACTGAC,0.576
9,TTGTATTTGACATTCTCTTTGC,-0.267
10,TTTATTTAAAATCACATCCAAC,-1.25
11,TTTTGTAGTCTTTATAAGCTGT,-0.31
12,TTCTGTAGCACTCTGAATGAGT,-0.327

# Molecular target: KIAA0564
# Test: as above
# Settings: shRNA
row,Sequence,sensor-assay potency score (higher = more potent)
1,TTGAATATAACAACTTAAGTTG,-0.73
2,TTTGCCAGAACAATCATCCTAA,0.448
3,ATCAACAGTAACAACACCGCTT,0.22
4,TAGTCTTTGCTTATTGTCCTTG,-0.514
5,TTAACCTTTGCAATACAGCAAG,-0.99
